In the library only some 4.8% were active in any assay of this set; here they are far more common.
TGFb SMAD3 inh: blocks TGF-b signaling | HepG2 CAGA-GFP TGF-b/SMAD3 reporter, GFP fluorescence, 18 h; TGF-beta stimulated, 500 pg/mL final | Potency, µM (series often up to 46.1 µM), actives largely listed as inhibitors | 410,000 compounds, 1.2% hits; note: nearly all actives have a fitted effect of over 65% in size
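First, reporter cells (HEPG2 CAGA-GFP) rested 2 h at 37 degrees C. Next, compounds were pinned in and TGF-beta added to 500 pg/mL final. After 18 h, GFP was imaged per cell and summed per well.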
D3 ag: activates the human D3 dopamine receptor; P35462; AID 652048; D3R DiscoveRx beta-arrestin cells, luminescence, 90 min; max activation, %; 410,000 compounds, 0.58% hits; in the data active = max activation above about 30%
Target sequence (P35462 whole entry, looked up): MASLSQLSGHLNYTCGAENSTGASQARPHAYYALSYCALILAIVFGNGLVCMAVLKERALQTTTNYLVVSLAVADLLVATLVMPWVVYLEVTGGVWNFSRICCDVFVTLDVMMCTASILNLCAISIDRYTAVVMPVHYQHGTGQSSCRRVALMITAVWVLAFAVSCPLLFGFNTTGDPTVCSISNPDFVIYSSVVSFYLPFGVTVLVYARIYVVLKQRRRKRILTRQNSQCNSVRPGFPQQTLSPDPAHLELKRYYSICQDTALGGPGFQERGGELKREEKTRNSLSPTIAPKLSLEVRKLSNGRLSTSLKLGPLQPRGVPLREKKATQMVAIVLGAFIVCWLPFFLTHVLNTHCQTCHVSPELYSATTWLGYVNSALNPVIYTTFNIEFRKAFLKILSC
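Agonist mode: compounds and dopamine controls were applied to plated cells for 90 min at 37 degrees C after an overnight attachment at 1500 cells/well. Luminescent read-out followed 30 - 60 minutes at room temperature with DiscoveRx detection reagent.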
ATXN2 expr inh: reduces ATXN2 reporter expression in HEK-293 cells; HEK-293 ATXN2-luciferase reporter, luminescence, 24 h; Potency, µM (titrated, usually from 57 µM), usual class: inhibitors; 360,000 compounds, 0.72% hits; AID 1745845; note: nearly all actives have a fitted effect of over 55% in size
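ATXN2-luciferase reporter cells (luciferase flanked by upstream and downstream ATXN2 gene portions) were treated 24 h at 37 °C with compounds at up to 57 uM. SteadyGlo luminescence gave expression; GF-AFC fluorescence gave viability.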
ATXN viability: viability counter-screen for ATXN expression inhibitors; 400,000 compounds, 0.49% hits; Potency, µM (titrated, usually from 56.7 µM), actives largely listed as cytotoxic; S2 cells (HEK-293 line with an ATXN2-luciferase reporter) viability, CellTiter-Fluor protease fluorescence, 24 h; note: nearly all actives have a fitted effect of over 40% in size
DRD3 antagonist: blocks the human D3 dopamine receptor; P35462; max response, negative = inhibition, %; D3R cells, DiscoveRx beta-arrestin luminescence, antagonist mode; hits give low values; 360,000 compounds, 2.5% hits; in the data active = max response below about -50%; inconclusive = no clear call, values can overlap the other calls
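Cells expressing the human receptor were seeded at 1500 cells/well, incubated overnight at 37 degrees C in 5% CO2, then exposed to library compounds with dopamine controls for 90 minutes at 37 degrees C before luminescent detection.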
HepG2 tox: HepG2 cytotoxicity, counter-screen for TGF-b inhibitors. HepG2 CAGA-GFP viability, ATP luminescence, 18 h. Potency, µM (titrated, usually from 46.1 µM), usual class: cytotoxic. 410,000 compounds, 0.76% hits. AID 588856
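HepG2 CAGA-GFP cells (1000/well, DMEM with 1% FBS) received compound, then TGF-beta at 500 pg/mL final, and were incubated 18 hours at 37 degrees C. Viability was read by CellTiter-Glo luminescence. Media-only wells were set as complete cell-killing and DMSO as no toxicity.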
Numbers stand for hits; – = inactive; ? = inconclusive; · = no result shown; [ ] = dose if it differs, or a comment. Unless noted, calls come from the whole dose curve; as a rule, active = well fitted curve in the direction sought with a large enough effect; inconclusive = small, poorly fitted or top-dose-only effect, or another doubt; inactive = no such curve, though single readings can be large; an effect the other way counts as inactive or inconclusive.

SMILES | TGFb SMAD3 inh | D3 ag | ATXN2 expr inh | ATXN viability | DRD3 antagonist | HepG2 tox
CNC(=O)c1c(-c2ccc(F)cc2)oc2cc(N(CCO)S(C)(=O)=O)c(C3CC3)cc12 | · | · | – | · | · | ·
S=C(NCc1ccc2c(c1)OCO2)NC1CCN(Cc2ccccc2)CC1 | – | – | – | – | -60 | –
CC1CCCC(NC(=O)COC(=O)c2ccc([N+](=O)[O-])o2)C1C (configuration not stated) | – | – | – | – | – | 3.16µM
CN(C)c1ccc(/C=C/C=C2/SC(=S)N(c3ccccc3)C2=O)cc1 | – | – | – | 15.8µM | -66.6 | –
Cc1ccccc1OCC(=O)N/N=C/c1cn(Cc2ccccc2)c2ccccc12 | 8.91µM | – | – | – | – | –
COc1ccc(NC(=O)CSc2oc(-c3cccs3)nc2S(=O)(=O)c2ccc(C)cc2)c(OC)c1 | – | – | – | – | · | –
CCOC(=O)C1(C)CCCN(C(=O)c2ccccc2)C1 (configuration not stated) | – | – | – | – | -61 | –
COc1cc(/C=C(\C#N)c2nc3ccc(C)cc3[nH]2)cc([N+](=O)[O-])c1O | ? | – | – | 18µM | ? | –
CCCN1CCC(=NNc2ccc(S(=O)(=O)N3CCOCC3)cc2[N+](=O)[O-])CC1 | – | – | – | – | – | 14.1µM
CCCCCCCCCCCC(=O)OCC(O)CO (configuration not stated) | · | – | · | · | · | ·
CCCn1c(O)c(N=NC(=O)CNC(=O)/C=C/c2ccc(OC)cc2)c2ccccc21 | – | – | – | – | -50 | –
NC(Cc1ccccc1)c1csc(Nc2ccc(C(F)(F)F)cn2)n1 (configuration not stated) | ? | – | ? | – | – | –
CC(O)(c1ccccc1)c1nc(-c2cccc(F)c2)cs1 (configuration not stated) | ? | – | – | – | ? | –
Cc1ccc(NC(=O)c2cc(S(=O)(=O)NC3CCCCC3)ccc2F)cc1Cl | 10µM | – | · | · | · | 10µM
CC(O)(c1cccc(F)c1)c1nc(-c2cc3ccccc3o2)cs1 (configuration not stated) | ? | – | – | ? | ? | –
Cc1nnc(SCC(=O)N2CCCC2)n1-c1ccc(F)cc1 | – | – | – | – | – | 4.47µM
O=S(=O)(c1ccc(Cl)cc1)N1CCN(Cc2ccc(O)c3ncccc23)CC1 | ? | – | ? | – | – | –
O=C(NCc1ccc(F)cc1)C(c1ccccc1)N(C(=O)c1csnn1)c1ccccc1 (configuration not stated) | – | – | – | – | – | –
Cc1ccc(S(=O)(=O)N2CCC(C(=O)N[C@@H](Cc3ccccc3)C(=O)O)CC2)cc1 | – | 37 | – | – | – | –
COc1cc(/C=C2/CCC/C(=C\c3cc(O)c(OC)c(Cl)c3)C2=O)cc(Cl)c1O | ? | – | ? | · | ? | 12.6µM
CC(C)C[C@H]1COc2cc(N3CCN(Cc4ccccc4F)CC3)ccc2S(=O)(=O)N1 | · | – | – | – | -66 | ·
CCOc1ccc(NC(=O)C(=O)c2cc(C)n(-c3cc(C)cc(C)c3)c2C)cc1 | – | – | – | – | · | –
Clc1ccc(OCCNCCc2ccccc2)cc1 | ? | – | · | – | -59 | –
CCn1c(SCC(=O)NC)nnc1C(C)C | – | – | – | – | -52 | –
CCCOC(=O)C1=C(C)CS[C@@H]2[C@H](NC(=O)COc3ccccc3)C(=O)N12 | – | · | · | · | · | –
SMILES | TGFb SMAD3 inh | D3 ag | ATXN2 expr inh | ATXN viability | DRD3 antagonist | HepG2 tox
Cc1cc(C)c2nc(NNC(=O)c3cc(-c4cccs4)nc4ccccc34)sc2c1 | ? | – | ? | – | – | –
COc1ccc(-c2nc3ccccc3n2Cc2ccc(C)cc2)cc1 | ? | – | – | – | ? | –
COC(=O)c1ccc2nc(NC(=O)CSCC(=O)OCC(=O)c3ccccc3)sc2c1 | – | – | – | – | ? | –
C/C=C(\C)C(=O)NCCN1C2=NC[C@H](C)N2C[C@@H]1Cc1ccc(OC)cc1 | – | – | – | – | – | –
Oc1ccccc1/C=N/Nc1ccnc(SCc2ccccc2)n1 | – | – | – | – | -69.4 | –
CC(C)c1ccc(NC(=O)Nc2nc(C(N)c3ccccc3)cs2)cc1 (configuration not stated) | 11µM | – | ? | · | – | 11µM
O=[N+]([O-])c1cccc(S(=O)(=O)Nc2ccc(S(=O)(=O)N3CCCC3)cc2)c1 | – | – | – | – | – | –
O=C(CCCN1CCC(c2ccccc2)C1)c1ccc2c(c1)OCCO2 (configuration not stated) | – | – | – | – | -81.5 | –
COC(=O)N/N=C/c1cn(Cc2ccc(F)cc2)c2ccccc12 | 5.01µM | – | – | – | – | –
CC(=O)c1ccc(N2CCN(c3nc4c(S(=O)(=O)c5ccc(C)c(C)c5)nnn4c4ccc(Cl)cc34)CC2)cc1 | – | – | – | – | · | –
COc1ccc2cc3c(N)c(C(=O)NCc4ccco4)sc3nc2c1 | – | – | – | – | -54.6 | –
OC(c1ccc2c(c1)CN(Cc1c[nH]c3ccccc13)CCO2)c1ccccn1 (configuration not stated) | · | · | · | – | · | ·
COc1ccc(Nc2nnc(SC(C(=O)Nc3cc(C)ccc3C)c3ccccc3)s2)cc1 (configuration not stated) | – | – | ? | – | – | –
COc1ccc(C2Nc3ccccc3-c3nnc(SC)nc3O2)cc1C (configuration not stated) | – | – | – | – | · | –
O=C(NC1CC1)C1CCN(Cc2cnn(-c3ccccc3)c2-n2cccc2)CC1 | – | – | · | · | – | 22µM
CC(CN(C)Cc1ccccc1)OC(=O)c1ccc(F)cc1 (configuration not stated) | – | – | – | – | -69.2 | –
Fc1ccc(-c2nnc(CN3CCN(c4ccccn4)CC3)o2)cc1 | – | 80 | – | – | · | –
CC(Oc1ccc(Br)cc1)C(=O)N(Cc1ccccc1)c1c(N)n(Cc2ccccc2)c(=O)[nH]c1=O (configuration not stated) | – | – | · | – | -61 | –
COc1ccccc1N1CCN(c2ccnc3cc(Cl)ccc23)CC1 | – | – | 11.2µM | ? | – | –
O=C(Nc1cccc(O)c1)c1ccc([N+](=O)[O-])cc1Cl | – | – | – | – | – | –
CCc1ccccc1NC(=O)C1CCCN(c2ncnc3onc(C)c23)C1 (configuration not stated) | – | – | – | – | · | –
Cc1nc2c(C(=O)N3CCN(C)CC3)cnn2c(C)c1Cc1ccc(Cl)cc1 | – | – | – | – | -74.8 | –
COc1ccccc1NC(=O)CN1C(=O)CC(c2ccc(C)c(C)c2)=Nc2ccccc21 | ? | – | – | ? | · | –
COc1ccc(N2CCN(CCCNC(=O)c3ccc4nc(CCc5ccccc5)oc4c3)CC2)cc1 | – | – | · | · | · | –
Cc1ccc(OCC(O)CN2CCN(c3ccccn3)CC2)c(C)c1 (configuration not stated) | – | 45 | – | – | – | –
CCCCNS(=O)(=O)CCNCCc1ccccc1 | – | – | – | – | – | –
